Test [1] addresses Nuclear receptor subfamily 1 group I member 2 (Homo sapiens) (UniProt O75469). The test can be described thus: Human pregnane X receptor (PXR) small molecule agonists, qHTS assay (AID 1346982). Note: nearly all actives have a fitted effect of over 35% in size. Note: potency is the fitted concentration of half-maximal effect. The note with it: PXR-Luc HepG2, CYP3A4 luciferase reporter, 24 h; series mostly up to 92.4 µM. In outline:
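Compound-induced hPXR transactivation of a CYP3A4 luciferase reporter was scored in HepG2 PXR-Luc cells over 24 hr at 37 C, 5% CO2, by luminescence.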

Test [2] deals with Cytochrome P450 2D6 (Homo sapiens) (UniProt P10635). The test can be described thus: Cytochrome P450 Family 2 Subfamily D Member 6 (CYP2D6) small molecule antagonists: luciferase reporter qHTS assay (AID 1671196). Note: nearly all actives have a fitted effect of over 50% in size. Note: potency is the fitted concentration of half-maximal effect. The note with it: P450-Glo CYP2D6 enzyme assay, luciferin luminescence, 1 h; series mostly up to 115 µM. A digest of the protocol:
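Each well received CYP2D6 with its proluciferin substrate and chemical, sat 10 min, then got NADPH regeneration solution for 1 h at room temperature. Luminescence in RLU served as the activity measure.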

The target of test [3] is Cytochrome P450 2C19 (Homo sapiens) (UniProt P33261). The test can be described thus: Cytochrome P450 Family 2 Subfamily C Member 19 (CYP2C19) small molecule antagonists: luciferase reporter qHTS assay (AID 1671197). Note: nearly all actives have a fitted effect of over 65% in size. Note: potency is the fitted concentration of half-maximal effect. The conditions noted are these: P450-Glo CYP2C19 enzyme, luciferin luminescence, 1 h; series mostly up to 115 µM. A digest of the protocol:
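First, compounds are pinned into enzyme-substrate mix and held 10 min at room temperature. Second, NADPH regeneration solution is added and plates incubate 1 h at 37C. Third, detection reagent is added and luminescence read after 20 min.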

For test [4], the target named is Cytochrome P450 2C9 (Homo sapiens) (UniProt P11712). The test can be described thus: Cytochrome P450 Family 2 Subfamily C Member 9 (CYP2C9) small molecule antagonists: luciferase reporter qHTS assay (AID 1671198). Note: nearly all actives have a fitted effect of over 50% in size. The conditions noted are these: P450-Glo CYP2C9 enzyme assay, luciferin luminescence; series mostly up to 115 µM. In outline:
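P450-Glo proluciferin substrate with CYP2C9 enzyme; 10 min RT preincubation, then NADPH regeneration 1 h at 37C; luciferin detection reagent 20 min RT, luminescence in relative luminescence units.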

In test [5] the target is Voltage-gated inwardly rectifying potassium channel KCNH2 (Homo sapiens) (UniProt Q12809). The test can be described thus: Human Ether-a-go-go-Related Gene (hERG) channel small molecule antagonists: fluorescence cell-based qHTS assay (AID 1671200).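 Note: hERG-expressing U2OS cells given a thallium stimulus after FluxOR II dye loading; nearly all actives have a fitted effect of over 50% in size.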 The note with it: hERG-U2OS cells, FluxOR thallium flux fluorescence; series mostly up to 76.8 µM. In outline: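 Measured: Tl+ flux via fluorescence (480/540 nm) in hERG-expressing U2OS cells after 1 h dye loading at room temperature.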
Sequence of Voltage-gated inwardly rectifying potassium channel KCNH2 (Homo sapiens) (Q12809 whole entry, looked up): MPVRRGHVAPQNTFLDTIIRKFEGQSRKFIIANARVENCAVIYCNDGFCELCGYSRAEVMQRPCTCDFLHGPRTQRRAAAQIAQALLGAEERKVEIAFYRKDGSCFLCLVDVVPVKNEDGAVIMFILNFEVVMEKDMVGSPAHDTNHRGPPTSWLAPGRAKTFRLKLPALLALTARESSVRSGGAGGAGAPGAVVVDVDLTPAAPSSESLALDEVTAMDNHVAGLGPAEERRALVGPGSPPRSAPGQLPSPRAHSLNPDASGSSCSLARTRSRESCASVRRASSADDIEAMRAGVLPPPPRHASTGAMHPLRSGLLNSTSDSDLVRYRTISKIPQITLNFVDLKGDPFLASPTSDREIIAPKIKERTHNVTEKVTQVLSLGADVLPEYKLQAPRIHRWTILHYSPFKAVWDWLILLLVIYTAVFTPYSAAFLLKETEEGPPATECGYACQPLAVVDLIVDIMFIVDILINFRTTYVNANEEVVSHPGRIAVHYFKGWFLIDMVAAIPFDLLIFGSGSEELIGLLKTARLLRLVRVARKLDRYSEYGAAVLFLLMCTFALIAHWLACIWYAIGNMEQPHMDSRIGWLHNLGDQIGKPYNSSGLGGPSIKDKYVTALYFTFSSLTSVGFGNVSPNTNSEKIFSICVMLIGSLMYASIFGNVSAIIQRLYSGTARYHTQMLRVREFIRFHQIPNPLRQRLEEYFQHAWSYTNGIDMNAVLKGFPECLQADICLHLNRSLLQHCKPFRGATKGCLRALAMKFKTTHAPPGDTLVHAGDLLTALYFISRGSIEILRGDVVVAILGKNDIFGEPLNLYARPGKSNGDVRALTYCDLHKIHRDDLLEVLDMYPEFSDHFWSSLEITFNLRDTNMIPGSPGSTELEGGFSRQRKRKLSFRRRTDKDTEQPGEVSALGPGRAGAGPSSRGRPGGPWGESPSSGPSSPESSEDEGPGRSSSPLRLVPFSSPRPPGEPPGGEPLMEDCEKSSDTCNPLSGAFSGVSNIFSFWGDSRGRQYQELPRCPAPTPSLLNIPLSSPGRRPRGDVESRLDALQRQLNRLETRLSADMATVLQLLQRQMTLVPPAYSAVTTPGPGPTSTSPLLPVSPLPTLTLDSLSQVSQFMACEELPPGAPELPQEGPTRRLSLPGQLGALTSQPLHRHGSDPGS

The target in test [6] is Cytochrome P450 1A2 (Homo sapiens) (UniProt P05177). The test can be described thus: Cytochrome P450 Family 1 Subfamily A Member 2 (CYP1A2) small molecule antagonists: luciferase reporter qHTS assay (AID 1671199). Note: nearly all actives have a fitted effect of over 50% in size. Note: potency is the fitted concentration of half-maximal effect. The note with it: P450-Glo CYP1A2 enzyme, luciferin luminescence, 1 h; series mostly up to 115 µM. A digest of the protocol:
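Enzymatic CYP1A2 assay, human, luminescent: 10 min compound–enzyme–substrate preincubation, 1 h NADPH-dependent turnover, 20 min detection step, room temperature throughout. Reduced light indicates lower CYP1A2 activity.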

Test [7] concerns the target Cytochrome P450 3A4 (Homo sapiens) (UniProt P08684). The test can be described thus: Cytochrome P450 Family 3 Subfamily A Member 4 (CYP3A4) small molecule antagonists: luciferase reporter qHTS assay (AID 1671201). Note: nearly all actives have a fitted effect of over 50% in size. Note: potency is the fitted concentration of half-maximal effect. The note with it: P450-Glo CYP3A4 enzyme, luciferin luminescence, 1 h; series mostly up to 115 µM. In outline: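 Setup: enzyme-substrate mix, compound pin transfer, 10 min RT. Reaction: NADPH regeneration solution, 1 h RT. Readout: detection reagent stops turnover, luminescence measured after 20 min, expressed in relative luminescence units.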

Molecules are shown by their SMILES. Records with an inconclusive call do not appear. Activity calls are given as the source filed them. Calls come from the whole dose curve; as a rule, active = well fitted curve in the direction sought with a large enough effect in the repeat runs; inconclusive = weak or mixed curves; inactive = no such curve, though single readings can be large; an effect the other way counts as inactive or inconclusive. Where a SMILES comes first, the peptide text is derived from it.

Sequence of Cytochrome P450 2D6 (Homo sapiens) (P10635 whole entry, looked up): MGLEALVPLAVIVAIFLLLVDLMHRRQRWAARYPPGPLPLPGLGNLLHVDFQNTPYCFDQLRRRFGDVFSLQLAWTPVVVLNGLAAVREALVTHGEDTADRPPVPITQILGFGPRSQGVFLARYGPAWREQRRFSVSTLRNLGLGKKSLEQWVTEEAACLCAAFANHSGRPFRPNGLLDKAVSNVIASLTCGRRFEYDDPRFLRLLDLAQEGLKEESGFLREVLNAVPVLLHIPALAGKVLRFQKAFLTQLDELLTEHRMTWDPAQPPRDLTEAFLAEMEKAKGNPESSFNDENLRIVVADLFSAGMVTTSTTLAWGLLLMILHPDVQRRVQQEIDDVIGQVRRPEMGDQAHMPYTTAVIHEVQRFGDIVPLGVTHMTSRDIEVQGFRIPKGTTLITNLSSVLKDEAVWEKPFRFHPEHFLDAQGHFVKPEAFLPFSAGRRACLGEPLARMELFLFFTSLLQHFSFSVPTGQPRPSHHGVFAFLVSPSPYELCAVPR
Sequence of Nuclear receptor subfamily 1 group I member 2 (Homo sapiens) (O75469 whole entry, looked up): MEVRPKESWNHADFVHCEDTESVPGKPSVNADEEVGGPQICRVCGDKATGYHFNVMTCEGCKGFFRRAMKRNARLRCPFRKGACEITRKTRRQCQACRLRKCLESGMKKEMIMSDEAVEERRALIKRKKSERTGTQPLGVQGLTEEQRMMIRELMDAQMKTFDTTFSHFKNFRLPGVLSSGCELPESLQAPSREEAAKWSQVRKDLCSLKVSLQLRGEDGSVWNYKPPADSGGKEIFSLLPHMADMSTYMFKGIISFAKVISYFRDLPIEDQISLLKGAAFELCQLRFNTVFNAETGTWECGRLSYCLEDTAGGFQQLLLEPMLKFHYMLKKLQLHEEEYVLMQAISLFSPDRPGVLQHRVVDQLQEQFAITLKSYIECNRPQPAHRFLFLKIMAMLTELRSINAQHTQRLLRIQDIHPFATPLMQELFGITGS
Sequence of Cytochrome P450 3A4 (Homo sapiens) (P08684 whole entry, looked up): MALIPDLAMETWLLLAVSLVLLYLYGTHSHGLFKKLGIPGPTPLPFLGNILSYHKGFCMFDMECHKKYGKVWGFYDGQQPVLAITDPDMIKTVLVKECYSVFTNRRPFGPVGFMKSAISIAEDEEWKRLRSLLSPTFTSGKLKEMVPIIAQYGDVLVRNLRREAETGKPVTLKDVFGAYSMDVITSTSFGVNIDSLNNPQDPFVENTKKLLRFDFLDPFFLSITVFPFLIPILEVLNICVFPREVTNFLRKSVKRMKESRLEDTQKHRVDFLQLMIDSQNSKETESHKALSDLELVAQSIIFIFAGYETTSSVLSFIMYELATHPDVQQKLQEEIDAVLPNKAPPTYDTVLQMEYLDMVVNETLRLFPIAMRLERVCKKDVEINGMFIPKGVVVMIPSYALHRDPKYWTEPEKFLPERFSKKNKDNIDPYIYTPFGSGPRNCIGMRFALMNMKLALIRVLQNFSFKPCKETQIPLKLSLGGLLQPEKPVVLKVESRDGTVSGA
Sequence of Cytochrome P450 2C9 (Homo sapiens) (P11712 whole entry, looked up): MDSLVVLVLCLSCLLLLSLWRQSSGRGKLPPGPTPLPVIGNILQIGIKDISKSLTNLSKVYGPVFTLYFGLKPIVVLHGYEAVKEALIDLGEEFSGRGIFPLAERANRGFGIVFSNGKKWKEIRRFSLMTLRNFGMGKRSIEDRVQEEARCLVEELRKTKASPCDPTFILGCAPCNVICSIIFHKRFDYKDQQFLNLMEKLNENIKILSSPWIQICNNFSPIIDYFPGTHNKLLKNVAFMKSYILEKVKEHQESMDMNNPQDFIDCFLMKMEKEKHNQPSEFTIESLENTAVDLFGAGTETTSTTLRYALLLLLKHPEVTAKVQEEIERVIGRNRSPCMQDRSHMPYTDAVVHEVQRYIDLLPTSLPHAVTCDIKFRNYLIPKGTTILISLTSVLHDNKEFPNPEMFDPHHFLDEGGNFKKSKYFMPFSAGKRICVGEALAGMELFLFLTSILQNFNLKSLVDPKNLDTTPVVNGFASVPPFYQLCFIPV
Sequence of Cytochrome P450 1A2 (Homo sapiens) (P05177 whole entry, looked up): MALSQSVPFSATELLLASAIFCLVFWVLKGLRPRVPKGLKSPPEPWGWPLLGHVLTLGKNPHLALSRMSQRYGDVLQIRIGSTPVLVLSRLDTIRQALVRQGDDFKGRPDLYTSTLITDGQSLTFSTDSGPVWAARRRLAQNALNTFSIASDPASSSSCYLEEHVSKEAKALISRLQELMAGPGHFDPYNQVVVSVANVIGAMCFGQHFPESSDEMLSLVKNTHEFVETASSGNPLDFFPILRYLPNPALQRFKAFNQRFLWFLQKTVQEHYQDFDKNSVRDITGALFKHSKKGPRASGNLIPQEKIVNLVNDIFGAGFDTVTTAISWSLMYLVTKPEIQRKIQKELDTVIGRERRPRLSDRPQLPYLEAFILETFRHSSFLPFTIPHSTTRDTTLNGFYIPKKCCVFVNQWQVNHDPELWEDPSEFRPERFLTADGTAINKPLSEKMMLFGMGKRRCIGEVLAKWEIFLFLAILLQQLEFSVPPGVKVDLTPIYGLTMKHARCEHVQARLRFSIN
Sequence of Cytochrome P450 2C19 (Homo sapiens) (P33261 whole entry, looked up): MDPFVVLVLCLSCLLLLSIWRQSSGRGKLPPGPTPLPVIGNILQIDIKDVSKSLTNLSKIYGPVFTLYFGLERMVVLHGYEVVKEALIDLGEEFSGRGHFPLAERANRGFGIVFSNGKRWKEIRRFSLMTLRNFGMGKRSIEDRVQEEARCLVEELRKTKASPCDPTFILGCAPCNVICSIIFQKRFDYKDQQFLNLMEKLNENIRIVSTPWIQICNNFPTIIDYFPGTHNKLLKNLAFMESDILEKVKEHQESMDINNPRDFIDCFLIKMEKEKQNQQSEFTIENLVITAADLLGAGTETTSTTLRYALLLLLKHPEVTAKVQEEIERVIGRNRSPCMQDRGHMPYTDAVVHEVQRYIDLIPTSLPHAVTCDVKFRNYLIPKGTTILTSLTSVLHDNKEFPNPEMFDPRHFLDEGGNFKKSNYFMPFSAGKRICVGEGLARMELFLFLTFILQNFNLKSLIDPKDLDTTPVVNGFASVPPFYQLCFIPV

As to `C=C(C)[C@@H]1CC=C(C)C(=O)C1`, the Potency result in test [1], in test [2], in test [3], in test [4] and in test [5] was “inactive” each time.

As for `CO/N=C(/C(=O)N[C@@H]1C(=O)N2C(C(=O)[O-])=C(C[n+]3ccn4ncccc43)CS[C@H]12)c1nsc(N)n1`, the Potency result in test [1], in test [2], in test [3], in test [4], in test [5] and in test [7] was “inactive” each time. The Potency in test [6] was 27.5 µM (active).

For `CC(=O)O[C@H]1C[C@@H]2CC[C@@]1(C)C2(C)C`, the Potency result in test [1], in test [2], in test [3], in test [4], in test [5] and in test [7] was “inactive” throughout.

On to `N#Cc1cscn1`, for which the Potency entry in test [1], in test [2], in test [3], in test [4], in test [6] and in test [5] was “inactive” in each case. Also, the Potency entry in test [7] was “inactive”.

For `CC1OCCC1=O` (stereo not given), the Potency entry in test [1], in test [2], in test [3], in test [4], in test [6] and in test [5] was “inactive” throughout. The Potency entry in test [7] was “inactive”.

As to `O=C(O)CONC(=O)c1ccccc1`, the Potency result in test [1], in test [2], in test [3], in test [6], in test [5] and in test [7] was “inactive” throughout.

Turning to `CCCCCCCCCCCCCBr`, the Potency result in test [1], in test [2] and in test [5] was “inactive” throughout. The Potency was 70.8 µM (active) in test [3] and 22.4 µM (active) in test [6].

Turning to `CCC(=O)CC`, the Potency entry in test [1], in test [2], in test [3], in test [4], in test [5] and in test [7] was “inactive” in each case.

As for `CC(=O)N[C@@H](CO)C(=O)N[C@@H](CC(=O)O)C(=O)N[C@@H](CCCCN)C(=O)N1CCC[C@H]1C(=O)O` (Ac-SDKP-OH), the Potency result in test [1], in test [2], in test [3], in test [6], in test [5] and in test [7] was “inactive” each time.

For the molecule `CCCCOCCOC(=O)COc1ccc(Cl)cc1Cl`, the Potency entry in test [1], in test [2], in test [5] and in test [7] was “inactive” each time. Besides, the Potency was 79.6 µM (active) in test [3] and 20 µM (active) in test [6].

Turning to `CC(=O)C(C)O` (stereo not given), the Potency entry in test [1], in test [2], in test [3], in test [6], in test [5] and in test [7] was “inactive” throughout.

On to `COS(=O)(=O)O`, for which the Potency result in test [1], in test [2], in test [3], in test [4], in test [5] and in test [7] was “inactive” in each case.

Consider `c1ccc(B(c2ccccc2)c2ccccc2)cc1`, for which the Potency in test [1] was 30.6 µM (active); in test [2], 31.7 µM (active); in test [3], 17.8 µM (active); in test [6], 22.4 µM (active); in test [7], 35.5 µM (active). Further, the Potency entry in test [5] is “inactive”.

Take `CC(C)COC(=O)c1ccccc1`: the Potency entry in test [1], in test [2], in test [3], in test [4], in test [5] and in test [7] was “inactive” in each case.

Values taken from PubChem BioAssay (Tox21).
